# Results reported in PubChem BioAssay (NCATS).
# “And” between values parts separate entries of the source, which are not always exact repeats. Identical values can stand only once. Results filed as inconclusive are left out. A call without a number means that no potency is given here. The source made the active and inactive calls. The call rests on the fitted dose curve; in most records, active means well fitted curve in the direction sought with a large enough effect; inconclusive means small, poorly fitted or top-dose-only effect, or another doubt; inactive means no such curve, though single readings can be large; an effect the other way counts as inactive or inconclusive.
# What was measured:
# [1] = target: Cellular tumor antigen p53 (Homo sapiens) (UniProt P04637); test: Primary qHTS for small molecule compounds that upregulate eGFP-tagged delta133p53alpha (in N-terminal) cells. (AID 2060322); details: NCI-H358 eGFP-delta133p53alpha fluorescence, 24 h; activation: hits give high values; further: nearly all actives have a fitted effect of over 75% in size; further: potency means the concentration at half of the fitted maximal effect;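 on activation: cells pre-induced with doxycycline then dosed without doxycycline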
# Chain of Cellular tumor antigen p53 (Homo sapiens) (P04637 whole entry, looked up): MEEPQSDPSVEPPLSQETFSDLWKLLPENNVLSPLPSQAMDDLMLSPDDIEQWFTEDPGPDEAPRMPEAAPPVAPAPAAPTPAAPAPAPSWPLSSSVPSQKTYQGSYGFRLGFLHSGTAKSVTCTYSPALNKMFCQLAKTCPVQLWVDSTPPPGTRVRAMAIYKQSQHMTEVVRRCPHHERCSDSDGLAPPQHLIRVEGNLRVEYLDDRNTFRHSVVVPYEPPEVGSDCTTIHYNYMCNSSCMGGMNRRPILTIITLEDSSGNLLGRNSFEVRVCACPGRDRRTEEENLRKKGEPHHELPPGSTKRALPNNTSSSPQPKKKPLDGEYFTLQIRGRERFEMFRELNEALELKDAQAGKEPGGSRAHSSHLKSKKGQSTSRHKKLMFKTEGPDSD
# In short: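 NCI-H358 cells pre-induced 24 h with 10 ng/ml doxycycline for eGFP-delta133p53alpha, plated dox-free and exposed 24 h at 37C to titrated compounds. Fixed, Hoechst-stained; gated GFP peak intensity by laser scanning cytometry, normalized to DMSO (0%) and 57.5 uM 5-azacytidine (100%).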
# [2] = target: Retinaldehyde dehydrogenase 3 (Homo sapiens) (UniProt P47895); test: qHTS for Inhibitors of the Aldehyde Dehydrogenase Family (ALDH1A3) Confirmatory screens (AID 2061311); details: ALDH inhibition qHTS; series mostly up to 46 µM; further: potency means the concentration at half of the fitted maximal effect; nearly all actives have a fitted effect of over 60% in size
# [3] = target: Aldehyde dehydrogenase 1A1 (Homo sapiens) (UniProt P00352); test: qHTS for Inhibitors of the Aldehyde Dehydrogenase Family (ALDH1A1) Confirmatory screens (AID 2061316); details: ALDH inhibition qHTS; series mostly up to 47.3 µM; further: potency means the concentration at half of the fitted maximal effect; nearly all actives have a fitted effect of over 65% in size
# [4] = target: Retinaldehyde dehydrogenase 3 (Homo sapiens) (UniProt P47895); test: qHTS for Inhibitors of the Aldehyde Dehydrogenase Family (ALDH1A3) Primary screen (AID 2061315); details: ALDH inhibition qHTS; series mostly up to 56 µM
# [5] = target: Aldehyde dehydrogenase, mitochondrial (Homo sapiens) (UniProt P05091); test: qHTS for Inhibitors of the Aldehyde Dehydrogenase Family (ALDH2) Primary screen (AID 2061308); details: ALDH2 enzyme inhibition qHTS, 1536-well; series mostly up to 56 µM; further: nearly all actives have a fitted effect of over 55% in size
# [6] = BET inhibitor-based combinations targeting novel dependencies in MECOM-rearranged (r) AML: AML-191 cell line (AID 2202236; further: nearly all actives have a fitted effect of over 35% in size; further: potency means the concentration at half of the fitted maximal effect); details: AML-191 viability, CellTiter-Glo luminescence, 48 h; series mostly up to 46 µM
# In short: (§1)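 Readout: CellTiter-Glo luminescence. Exposure: 48 h, 11 concentrations, 500 cells/well. Metric: AUC and within-line Z-AUC after DMSO/empty-well normalization.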
# [7] = BET inhibitor-based combinations targeting novel dependencies in MECOM-rearranged (r) AML: SET-2 cell line (AID 2202231); details: SET-2 AML cells viability, CellTiter-Glo luminescence, 48 h; viability: hits give low values, concentration not given here; further: nearly all actives have a fitted effect of over 35% in size; further: potency means the concentration at half of the fitted maximal effect
# In short: as §1
# [8] = BET inhibitor-based combinations targeting novel dependencies in MECOM-rearranged (r) AML: OCI-AML3 cell line (AID 2202232); details: CellTiter-Glo luminescence, 48 h; Potency: OCI-AML3 viability; series mostly up to 46 µM; further: nearly all actives have a fitted effect of over 35% in size
# In short: as §1
# [9] = BET inhibitor-based combinations targeting novel dependencies in MECOM-rearranged (r) AML: MV-4-11 cell line (AID 2202233); details: MV-4-11 AML viability, CellTiter-Glo luminescence, 48 h; series mostly up to 46 µM; further: nearly all actives have a fitted effect of over 45% in size; further: potency means the concentration at half of the fitted maximal effect
# In short: (§2)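 Seeding density was 500 cells/well, and drug exposure lasted 48 hr under standard culture conditions. Read-out used CellTiter-Glo reagent with a 15 min room-temperature incubation before luminescence measurement; AUC and Z-AUC summarize the normalized responses.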
# [10] = BET inhibitor-based combinations targeting novel dependencies in MECOM-rearranged (r) AML: UCSD-AML1 cell line (AID 2202235); details: UCSD-AML1 AML cells viability, CellTiter-Glo, 48 h; series mostly up to 46 µM; further: nearly all actives have a fitted effect of over 40% in size
# In short: as §2
# [11] = BET inhibitor-based combinations targeting novel dependencies in MECOM-rearranged (r) AML: AML-194 cell line (AID 2202237; further: nearly all actives have a fitted effect of over 40% in size); details: AML-194 (MECOM-r AML) viability, CellTiter-Glo, 48 h; series mostly up to 46 µM
# In short: as §1
# [12] = BET inhibitor-based combinations targeting novel dependencies in MECOM-rearranged (r) AML: HNT-34 cell line (AID 2202234); details: HNT-34 AML viability, CellTiter-Glo luminescence, 48 h; series mostly up to 46 µM; further: nearly all actives have a fitted effect of over 35% in size
# In short: as §2
structure (smiles),measurement,setting,value
COc1ccc2c(c[n+](C)c3c4cc5c(cc4ccc23)OCO5)c1OC,Potency,[1],43.2 µM (active)
same,Potency,[2],7.12 µM (active)
same,Potency,[3],6.34 µM (active)
CC(=O)OCC1=C(C(=O)O)N2C(=O)[C@@H](N)[C@H]2SC1,activation,[1],19.8% (inactive) and -5.67% (inactive)
same,Potency,[4],inactive
C[C@H](Nc1ncnc2nc[nH]c12)c1nc2ccc(F)cc2c(=O)n1-c1ccccc1,activation,[1],11.6% (inactive)
same,Potency,[5],inactive
same,Potency,[4],inactive
same,Potency,[6],5.25 µM (active)
C[C@]12CC[C@@H]3[C@@H](CCC4=CC(=O)CC[C@@H]43)[C@@H]1CC[C@@H]2OC(=O)CCc1ccccc1,activation,[1],7.88% (inactive)
same,viability,[7],104% (inactive)
same,Potency,[8],inactive
same,Potency,[9],18.6 µM (active)
same,Potency,[10],inactive
same,Potency,[6],inactive
same,Potency,[11],inactive
O=c1[nH]c2ccccc2n1C1CCN(Cc2ccc(-c3[nH]c4cc5ncnc5cc4nc3-c3ccccc3)cc2)CC1,activation,[1],5.59% (inactive)
same,viability,[7],104% (inactive)
Cc1sc2c(c1C)C(c1ccc(Cl)cc1)=NC(CC(N)=O)c1nnc(C)n1-2 (configuration not stated),activation,[1],-1.12% (inactive)
same,Potency,[7],0.263 µM (active)
C[C@]12CC[C@@H]3c4ccc(OC(=O)N(CCCl)CCCl)cc4CC[C@H]3[C@@H]1CC[C@@H]2OP(=O)(O)O,activation,[1],-2.49% (inactive) and -2.33% (inactive)
same,Potency,[4],inactive
same,Potency,[8],inactive
same,Potency,[9],inactive
same,Potency,[12],inactive
same,Potency,[6],inactive
same,Potency,[11],inactive
CCC1(O)CCC2C3CCC4=CC(=O)CCC4C3CCC21CC (configuration not stated),activation,[1],-2.33% (inactive)
same,Potency,[5],inactive
same,Potency,[4],inactive
O=C(C[C@@H]1NCCC[C@H]1O)Cn1cnc2ccccc2c1=O,Potency,[1],0.239 µM (active)
same,Potency,[4],inactive
